RORg inh: ROR gamma (mouse) transcription inhibition. P51450. hit rate 5.4% among 310,000. Drosophila S2 Gal4-RORgamma UAS-luciferase reporter, 20 h. Potency, µM (doses to about 53.6 µM), inactives show at the highest dose activity change, negative = inhibition, usual class: inhibitors; further: nearly all actives have a fitted effect of over 60% in size
Target sequence (P51450 whole entry, looked up, the tested form may be a part): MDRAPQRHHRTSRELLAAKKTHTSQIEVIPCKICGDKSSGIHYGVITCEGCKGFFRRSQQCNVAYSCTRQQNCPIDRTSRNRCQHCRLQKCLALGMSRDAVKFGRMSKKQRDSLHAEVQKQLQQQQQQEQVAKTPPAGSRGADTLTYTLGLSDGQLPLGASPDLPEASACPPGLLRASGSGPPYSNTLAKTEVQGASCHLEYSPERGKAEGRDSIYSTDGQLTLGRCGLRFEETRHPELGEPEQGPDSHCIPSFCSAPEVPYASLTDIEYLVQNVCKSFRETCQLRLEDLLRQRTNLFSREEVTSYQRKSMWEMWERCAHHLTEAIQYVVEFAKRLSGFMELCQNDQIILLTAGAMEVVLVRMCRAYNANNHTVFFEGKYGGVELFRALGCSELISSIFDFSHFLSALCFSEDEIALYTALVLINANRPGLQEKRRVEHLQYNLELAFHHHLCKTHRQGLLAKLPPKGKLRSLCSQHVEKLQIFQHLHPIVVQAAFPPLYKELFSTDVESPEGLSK
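Read-out: Photinus luciferase luminescence; inhibitors lower reporter signal. Insect Schneider cells with Gal4-ROR gamma fusion under metallothionein promoter, UAS reporter; 700 uM final copper sulfate induction, 20 hr, ambient temperature.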
TDP1 cell noCPT: qHTS for Inhibitors of human tyrosyl-DNA phosphodiesterase 1 (TDP1): qHTS in cells in absence of CPT; DT40 Tdp1-/- hTDP1 cells, no CPT, ATP luminescence, 48 h; Potency, µM (titrated, usually from 46.2 µM), inactives show at the top dose activity change, negative = growth inhibition, most hits filed as inhibitors; hit rate 15% among 420,000; AID 686978, 2013; further: nearly all actives have a fitted effect of over 55% in size
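DT40 Tdp1-/-;hTDP1 cells, no CPT (DMSO vehicle only), 400 cells/well; compounds pin-transferred; ≥48 hr, 37 °C; CellTiter-Glo 30 min RT dark, luminescence read.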
TDP1 block: blocks human tyrosyl-DNA phosphodiesterase 1 | Q9NUW8 | recombinant TDP1, AlphaScreen DNA substrate cleavage | Potency, µM (series often up to 130 µM), without a hit: at the highest dose activity change, negative = inhibition, actives largely listed as inhibitors | hit rate 0.28% among 350,000 | AID 485290; further: nearly all actives have a fitted effect of over 40% in size
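Here, a 5' biotin and 3' phosphotyrosine-FITC DNA oligonucleotide reports Tdp1 activity: intact substrate bridges AlphaScreen beads, while cleavage leaves a 3' phosphate and drops signal. All incubations at room temperature.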
DT40 TDP1 CPT: DT40-hTDP1 cell growth loss with CPT; hit rate 12% among 420,000; Potency, µM (highest dose often 46.2 µM), for inactives: top-dose activity change, negative = growth inhibition, actives largely listed as inhibitors; chicken DT40 Tdp1-/-;hTDP1 cells + 20 nM CPT, ATP luminescence, 48 h; AID 686979; further: nearly all actives have a fitted effect of over 55% in size
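Chicken DT40 Tdp1-/- cells stably complemented with human TDP1 were seeded at 400 cells/well in medium containing 20 nM camptothecin, exposed to pin-transferred compounds, and grown at 37 °C for at least 48 hr. Viability was read as ATP luminescence.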
VP16 counter: counter-screen for ROR gamma inhibitors: Gal4-VP16 reporter. Drosophila S2 Gal4-VP16 UAS-luciferase, luminescence, 20 h. Potency, µM (series often up to 53.6 µM), without a hit: at the highest dose activity, negative = inhibition, actives largely listed as inhibitors. hit rate 3.5% among 310,000;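 further: Gal4-VP16 expression switched on by copper sulfate through the metallothionein promoter; nearly all actives have a fitted effect of over 50% in size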
The depositor's hits bear a star; ? = inconclusive; . = not tested or not shown; ! = repeats disagree; [ ] = another dose, or the depositor's remark. Most compounds without a hit are left out; they make up all but 19% or so of the library. The call rests on the fitted dose curve; in most records, active means well fitted curve in the direction sought with a large enough effect; inconclusive means small, poorly fitted or top-dose-only effect, or another doubt; inactive means no such curve, though single readings can be large; an effect the other way counts as inactive or inconclusive. On the % scale 0 is the no-effect control and ±100 the full control effect; potency means the concentration at half of the fitted maximal effect.

SMILES	RORg inh	TDP1 cell noCPT	TDP1 block	DT40 TDP1 CPT	VP16 counter
COc1ccc(-c2oc3ccc(-c4ccc(OC)nc4)cc3c2-c2ccc(OC)cc2)cc1	.	15µM*	.	?	.
CC(=O)Oc1ccc(-c2nc3cc(Cl)ccc3c(=O)o2)cc1	4%	8%	4%	33%	-2%
CC1CCN(C(=O)CSc2nc3c([nH]c4ccccc43)c(=O)n2-c2ccccc2)CC1	.	10%	1%	-9%	.
O=C1c2ccccc2[C@@H]2C[C@@H](O)[C@H](Nc3ccccc3-c3ccccc3)CCN12	.	18µM*	0%[56.1 µM]	?	.
COc1ccc(Cc2nc3c4c(ncn3n2)Oc2c(ccc3ccccc23)C4c2ccc(OC)c(OC)c2)cc1 (centres undefined)	-2%	?	4%	-18%	10%
COC(=O)N(C)C[C@@H]1OCc2ccccc2-c2c(n(C)c3ccccc23)C(=O)N([C@H](C)CO)C[C@@H]1C	.	26µM*	.	?	.
C=Cc1ccc(N=Cc2ccc(N(C)C)cc2)cc1	.	-28%	.	-4%	.
CSc1nc(C)cc(SCC(=O)Nc2ccc(Cl)cc2Cl)n1	-7%	?	-2%[56.1 µM]	-28%	-18%
COc1ccc(-c2c(-c3ccccc3)n(C)c3ccccc23)cc1	.	-19%	6%	4%	.
C=CCNc1ncnc2c1ncn2[C@H]1CN(Cc2ccc(-c3ccccc3)cc2)C[C@@H](CO)O1	.	23µM*	.	16µM*	.
COc1ccc(-c2cc(NC=O)c3ncc(-c4ccc(C(C)=O)cc4)n3c2)cc1OC	.	18µM*	.	16µM*	.
COCCOC(=O)C1=C(C)NC(C)=C(C(=O)OC(C)C)[C@H]1c1cccc([N+](=O)[O-])c1	0%[16.9 µM]	.	4%[21 µM]	.	3%[17 µM]
CC(NCCC(c1ccccc1)c1ccccc1)c1ccccc1 (centres undefined)	-107%	5.2µM*	5%	6.5µM*	?
CC(C)c1ccc(OCC(=O)NCC(c2ccc(Cl)cc2)N2CCOCC2)cc1 (centres undefined)	.	18µM*	1%	?	.
O=C(O)c1ccccc1N=Cc1c(O)n(-c2nccs2)c(=O)c2ccccc12	13%	-29%	0%	?	-10%
COc1ccc(OC)c(/C=C/C(=O)OCC(=O)Nc2cccc(C(C)=O)c2)c1	42%	?	-6%	16µM*	1%
COc1ccc(Nc2oc(-c3ccc(Cl)cc3)nc2C#N)cc1	?	2.9µM*	5%	6.5µM*	-16%
Cc1ccc(C)c(-n2c(-c3ccncc3)n[nH]c2=S)c1	10µM*	-2%	5%	3%	-28%
O=C(NCc1ccccc1Cl)C(=O)NCC(c1cccs1)S(=O)(=O)c1cccs1 (centres undefined)	.	18µM*	3%	?	.
O=C(COc1ccc(Cl)cc1)NCc1nnc(SCC(=O)Nc2ccccc2)o1	41%	-10%	-3%	-23%	-4%
O=C1c2[nH]nc(-c3ccccc3O)c2C(c2cccc(OCc3ccccc3)c2)N1CCO (centres undefined)	.	?	6%	-1%	.
COc1ccc(C2NC(=S)N3C(c4ccc(OC)cc4)NC(=S)N23)cc1 (centres undefined)	-33%	16µM*	9%	?	-6%
CCOC(=O)[C@]12CCC=C1N(Cc1ccco1)C(=O)[C@H](CC(=O)N1CCN(C(=O)C3CC3)CC1)C2	.	-2%	.	16%	.
O=C(OCc1cn([C@H]2CN(CC3CCCCC3)[C@@H](c3ccc(Cl)cc3)C[C@@H]2O)nn1)c1ccccc1	.	16µM*	.	?	.
CCc1ccc(NC(=O)c2sc(-n3nc(C)c(CCC(C)C)c3C)nc2C)cc1	.	?	2%	?	.
SMILES	RORg inh	TDP1 cell noCPT	TDP1 block	DT40 TDP1 CPT	VP16 counter
CC(=O)N1CC=CC1(CC(C)C)C(=O)NCCc1c[nH]c2ccccc12 (centres undefined)	-8%	-11%	-4%	?	1%
CCOc1ccccc1CN1CCc2nc(N3CCN(c4ccccc4F)CC3)ncc2C1	.	21µM*	6%	16µM*	.
CC(C)(C)C1CCC(CN2C(Nc3ccccc3)=NC[C@@H]2Cc2ccccc2)CC1 (some centres undefined)	.	13µM*	3%	23µM*	.
CC(=O)Nc1cc(C(=O)N2CCCC(C)C2)cc2ncn(CCc3ccccn3)c12 (centres undefined)	.	-19%	.	4%[9.04 µM]	.
CCOc1ccc(NC(=O)CN2CCCC2c2cccs2)cc1S(=O)(=O)N1CCCCC1 (centres undefined)	.	15µM*	1%[56.1 µM]	15µM*	.
O=c1[nH]nc(Cc2ncc(C(F)(F)F)cc2Cl)c2ccccc12	?	16µM*	.	?	-29%
CCOc1ccc2[nH]c3c(NCCOC)ncnc3c2c1	24%	-24%	.	?	11%
N#CC1(NC(=O)COc2ccc(C(N)=O)cc2)CCCC1	.	2%	1%	14%	.
COc1ccc2c(c1)CC/C(=C\C=C\c1ccccc1OC)C2=O	?	?	0%[56.1 µM]	?	?
COc1ccc(CNC(=S)Nc2cccc(C)c2)cc1	10µM*	?	1%	-3%	20µM*
O=C(CCC1CCCN(Cc2cccc(Cl)c2)C1)NCc1ccccc1F (centres undefined)	0%	?	.	21µM*	-15%
O=C(NCc1ccccc1)c1c(Cl)nc(Cl)c(Cl)c1Cl	-29%	18µM*	.	?	20%
Cn1c(=O)c2[nH]c(CCCc3ccc([N+](=O)[O-])cc3)nc2n(C)c1=O	.	?	.	-1%	.
COC(=O)c1ccccc1NC(=O)COC(=O)c1ccco1	10%	-6%	-10%	7%	-1%
O=C(Nc1cccc(F)c1)c1ccc2c(c1)OCCO2	-24%	?	.	-9%	-4%
Cc1ccc(C(=O)OC(C)C(=O)NC2CCCCC2C)cc1S(=O)(=O)N1CCCCC1 (centres undefined)	38%	?	0%[56.1 µM]	18µM*	14%
Cn1nc(-c2ccc(N3CCOCC3)c(NS(=O)(=O)c3ccc(Cl)cc3)c2)c2ccccc2c1=O	10µM*	26µM*	7%	18µM*	-8%
COc1ccc(C2(CNC(=O)c3ccccc3)CCOCC2)cc1	16%	-3%	0%	-3%	-3%
COc1ccc(-c2c(C)nn3c(N)c(-c4ccccc4)cnc23)cc1OC	37%	6.5µM*	.	5.8µM*	-3%
COc1cc(NC(=O)c2ccccc2)c(OC)cc1NC(=O)Cc1ccc(F)cc1	?	21µM*	.	-1%	-4%
O=C(CCCN1C(=O)/C(=C/c2cccc(Br)c2)SC1=S)Nc1cccnc1	14µM*	16µM*	1%	?	-9%
C=CCn1cccc(C(=O)Nc2ccc(C)cc2)c1=O	-1%	-9%	.	-23%	18%
COc1cc2[nH]c(=O)n(CCC(=O)N3CCN(Cc4ccc5c(c4)OCO5)CC3)c(=O)c2cc1OC	14%	-24%	1%	?	-5%
COC(=O)c1cn(NC(=O)c2cnccn2)c(=O)c2ccccc12	13µM*	7.3µM*	4%	7.3µM*	?
Cc1ccc(C)c(N2CCN(CCCNC(=O)c3cnn(-c4cccc(Cl)c4)c3C3CCN(C(=O)OC(C)(C)C)CC3)CC2)c1	.	5.8µM*	5%	4.6µM*	.

Bioassay records: PubChem BioAssay, National Center for Advancing Translational Sciences (NCATS)
